Where “and” joins values, the source holds several entries; their conditions need not be identical. Equal values may be shown once. Calls of active or inactive are those of the source.

Experimental findings from PubChem BioAssay are described below.

For assay [1], the system named is Plasmodium falciparum Sir2 (PF13_0152, Sir2A). Put plainly: Plasmodium falciparum Sir2A binding compounds – biochemical, small-molecule microarray, 635 nm fluorescence, primary screen (AID 1098).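 Also: score merges spot fluorescence intensity with its signal-to-noise ratio.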 Conditions: fluorescence 635 nm, higher = more signal.
Assay [2] in a line: probe aDKK1 binding to arrayed compounds – biochemical, biotinylated probe, 635/667 nm fluorescence, primary screen (AID 1099).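 Also: score merges 667nm spot fluorescence with signal to noise across triplicate slides.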 Conditions: small-molecule microarray, higher = more signal.
Assay [3] can be described thus: probe aCHRDL2 binding to arrayed compounds – biochemical, biotinylated probe, 635/667 nm fluorescence, primary screen (AID 1100). The note with it: small-molecule microarray, higher = more signal.
A short description of assay [4]: change in splice reporter luminescence, either direction, cell-based, HEK293, spliceosome inhibition project, primary screen (AID 1101).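 Also: HEK293 cells carrying a splicing-competent luciferase reporter gene; test concentration not given here.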 The note with it: HEK293 splicing luciferase reporter, 24 h, higher = more signal, called active from +8 up or from −8 down. On the technique in general: In a reporter assay the amount or activity of a reporter protein is the signal.

The target of assay [5] is Fibroblast growth factor 10 (Homo sapiens) (UniProt O15520). Put plainly: compounds binding fibroblast growth factor 10 – biochemical, small-molecule microarray, 635 nm fluorescence, primary screen (AID 1102). The note with it: FGF10 binding, fluorescence 635 nm, higher = more signal.
The test system of assay [6] is glycogen synthase kinase-3 (GSK3A per assay name; protocol says GSK3B). Put plainly: compounds binding glycogen synthase kinase-3 – biochemical, small-molecule microarray, 635 nm fluorescence, GSK3A, primary screen (AID 1103). Also: the record names both GSK3A and GSK3B. The note with it: fluorescence 635 nm, higher = more signal.
The target in assay [7] is Epidermal growth factor receptor (Homo sapiens) (UniProt P00533). Put plainly: compounds binding epidermal growth factor receptor – biochemical, small-molecule microarray, 635 nm fluorescence, primary screen (AID 1104).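 Also: score merges 667 nm emission intensity with spot signal to noise over triplicate slides.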 Conditions: EGFR binding, higher = more signal.
In assay [8] the target is Follistatin-related protein 3 (Homo sapiens) (UniProt O95633). Put plainly: compounds binding follistatin-related protein 3 – biochemical, small-molecule microarray, 635 nm fluorescence, primary screen (AID 1105).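 Also: score merges emission near 667 nm and signal to noise per printed spot across three slides.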 The note with it: FSTL3 binding, higher = more signal.
For assay [9], the target named is Dickkopf-related protein 1 (Homo sapiens) (UniProt O94907). Put plainly: small molecules binding DKK1 protein – biochemical, small-molecule microarray, 635 nm fluorescence scan, primary screen (AID 1106).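 Also: score merges emission near 667 nm with signal to noise over three replicate slides.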 Conditions: higher = more signal.
Assay [10] deals with Inhibin beta A chain (activin A). Put plainly: small molecules binding activin A – biochemical, small-molecule microarray, 635 nm fluorescence scan, primary screen (AID 1107).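 Also: mouse activin A protein probed at 4.33 µg/mL on printed slides; score merges bound-protein fluorescence near 667 nm with spot signal-to-noise.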 The note with it: INHBA, higher = more signal.
Assay [11] relates to Human papillomavirus type 1a protein E7 (residues 44-93). The assay can be described thus: small molecules binding HPV E7 44-93 – biochemical, small-molecule microarray, residues 44-93, 635 nm fluorescence, primary screen (AID 1108).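 Also: E7 fragment applied at 1 µg/mL in TBST for 1 h at 4 C; score combines spot fluorescence with its signal to noise ratio.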 The note with it: fluorescence 635 nm, higher = more signal.
Assay [12] in a line: hepatitis C replication reporter changes, two-sided – Huh7 cells, luciferase reporter, HCV replication inhibitor project, primary screen (AID 1109).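 Also: huh7 hepatoma cells harbouring a luciferase neomycin HCV replicon reporter; luciferase luminescence as measure of HCV replicon replication; test concentration not given here.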 Conditions: Huh7 HCV replicon luciferase reporter, 48 h; higher = more signal.
Assay [13] concerns the target Left-right determination factor 2 (Homo sapiens) (UniProt O00292). Put plainly: small molecules binding LEFTY2 protein – biochemical, small-molecule microarray, 635 nm fluorescence scan, primary screen (AID 1110). The note with it: higher = more signal.
Assay [14] addresses Calmodulin-1 (Homo sapiens) (UniProt P0DP23). Put plainly: small molecules binding calmodulin-1 with EGTA – biochemical, small-molecule microarray, Cy5-labelled CALM1, profiling panel (AID 1111).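 Also: labelled calmodulin applied in Tris saline Tween buffer holding calcium plus EGTA and DTT.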 Conditions: Cy5-CALM1 binding fluorescence, higher = more signal.
For assay [15] the target is unchanged. The assay can be described thus: small molecules binding Ca-loaded calmodulin-1 – biochemical, small-molecule microarray, Cy5-labelled CALM1, plus calcium, artefact control for SMM control-protein annotation, profiling panel (AID 1112).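 Also: score merges spot fluorescence with signal to noise from triplicate slides.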 Conditions: Cy5-CALM1 binding fluorescence, higher = more signal.
The nature of assay [16]: probe aWnt5a binding to arrayed compounds – biochemical, biotinylated probe, 635/667 nm fluorescence, primary screen (AID 1113).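 Also: score merges 667 nm fluorescence intensity with signal-to-noise per printed feature.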 The note with it: small-molecule microarray, higher = more signal.
Assay [17] is described as follows: probe aShh binding to arrayed compounds – biochemical, biotinylated probe, 635/667 nm fluorescence, primary screen (AID 1114).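 Also: probe is biotin-labelled aShh protein from a stem cell growth factor screen; measures binding of labelled protein to compounds printed on the slide; score merges feature fluorescence at 667 nm with signal-to-noise.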 Conditions: small-molecule microarray, higher = more signal.
Assay [18] in a line: probe aNog binding to arrayed compounds – biochemical, biotinylated probe, 635/667 nm fluorescence, primary screen (AID 1115).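 Also: probe is biotinylated aNog protein used at 0.15 µg/mL for 1 h at 4 C; z-score combines 667 nm fluorescence of each spot with its signal to noise.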 Conditions: small-molecule microarray, higher = more signal.
In assay [19] the target is Torsin-1A-interacting protein 1 (Homo sapiens) (UniProt Q5JTV8). The assay can be described thus: compound microarray binding of lysate hLAP1 – cell lysate, small-molecule microarray, COS7 lysate, 635/667 nm fluorescence, primary screen (AID 1116). Conditions: 635 nm fluorescence, higher = more signal.
Assay [20] concerns the target Alpha-bungarotoxin (Bungarus multicinctus) (UniProt P60615). Put plainly: compounds binding labelled alpha-BTX control protein – biochemical, small-molecule microarray, Alexa647 label, 635/667 nm fluorescence, artefact control for SMM control protein annotation, profiling panel (AID 1117). The note with it: alpha-BTX-A647 binding fluorescence, higher = more signal.

Chain of Follistatin-related protein 3 (Homo sapiens) (O95633 whole entry, looked up): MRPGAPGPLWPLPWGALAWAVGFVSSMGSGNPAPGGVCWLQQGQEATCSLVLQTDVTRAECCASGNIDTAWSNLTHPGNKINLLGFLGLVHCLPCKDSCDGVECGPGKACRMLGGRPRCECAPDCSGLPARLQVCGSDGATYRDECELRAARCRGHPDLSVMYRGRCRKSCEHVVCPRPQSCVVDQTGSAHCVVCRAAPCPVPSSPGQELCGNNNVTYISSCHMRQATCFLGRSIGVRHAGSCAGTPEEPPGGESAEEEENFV
Chain of Left-right determination factor 2 (Homo sapiens) (O00292 whole entry, looked up): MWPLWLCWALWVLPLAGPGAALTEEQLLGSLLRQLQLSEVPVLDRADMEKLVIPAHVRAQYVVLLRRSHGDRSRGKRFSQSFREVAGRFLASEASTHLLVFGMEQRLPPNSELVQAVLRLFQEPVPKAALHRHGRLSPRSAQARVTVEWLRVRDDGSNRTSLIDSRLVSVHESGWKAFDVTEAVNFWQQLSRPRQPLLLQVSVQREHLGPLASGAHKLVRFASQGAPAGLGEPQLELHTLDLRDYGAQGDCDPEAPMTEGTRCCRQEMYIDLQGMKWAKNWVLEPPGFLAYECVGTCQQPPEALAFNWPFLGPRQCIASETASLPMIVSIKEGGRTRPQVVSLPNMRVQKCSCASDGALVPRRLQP
Chain of Epidermal growth factor receptor (Homo sapiens) (P00533 whole entry, looked up): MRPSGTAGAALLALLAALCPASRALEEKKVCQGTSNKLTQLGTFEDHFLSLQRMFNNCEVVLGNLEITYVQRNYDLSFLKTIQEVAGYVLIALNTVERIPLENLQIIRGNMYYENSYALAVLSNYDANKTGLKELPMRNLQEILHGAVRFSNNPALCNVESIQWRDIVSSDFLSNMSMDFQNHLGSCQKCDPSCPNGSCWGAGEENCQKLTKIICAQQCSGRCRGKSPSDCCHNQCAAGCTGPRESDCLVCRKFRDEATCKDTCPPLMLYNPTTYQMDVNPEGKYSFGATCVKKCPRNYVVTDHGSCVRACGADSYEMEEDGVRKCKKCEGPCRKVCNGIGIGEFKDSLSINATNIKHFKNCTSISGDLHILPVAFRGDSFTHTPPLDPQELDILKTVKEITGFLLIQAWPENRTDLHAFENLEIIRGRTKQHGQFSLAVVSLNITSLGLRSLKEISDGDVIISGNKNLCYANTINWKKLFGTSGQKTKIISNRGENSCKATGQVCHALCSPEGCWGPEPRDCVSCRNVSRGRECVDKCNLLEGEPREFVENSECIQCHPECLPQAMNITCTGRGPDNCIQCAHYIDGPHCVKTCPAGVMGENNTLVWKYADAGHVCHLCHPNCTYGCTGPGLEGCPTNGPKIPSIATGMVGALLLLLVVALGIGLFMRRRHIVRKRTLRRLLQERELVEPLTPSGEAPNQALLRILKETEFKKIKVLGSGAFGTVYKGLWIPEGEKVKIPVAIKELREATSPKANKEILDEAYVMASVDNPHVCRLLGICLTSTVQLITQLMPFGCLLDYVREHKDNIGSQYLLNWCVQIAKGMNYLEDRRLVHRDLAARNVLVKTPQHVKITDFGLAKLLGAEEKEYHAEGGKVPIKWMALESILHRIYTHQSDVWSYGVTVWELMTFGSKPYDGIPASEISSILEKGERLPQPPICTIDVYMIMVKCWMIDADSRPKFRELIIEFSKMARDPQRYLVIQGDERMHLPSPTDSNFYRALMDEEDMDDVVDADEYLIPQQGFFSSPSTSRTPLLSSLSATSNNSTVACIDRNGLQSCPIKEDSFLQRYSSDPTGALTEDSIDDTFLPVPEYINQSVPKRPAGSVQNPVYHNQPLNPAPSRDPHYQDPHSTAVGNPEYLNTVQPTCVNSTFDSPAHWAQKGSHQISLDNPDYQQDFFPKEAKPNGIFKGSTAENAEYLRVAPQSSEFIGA
Chain of Fibroblast growth factor 10 (Homo sapiens) (O15520 whole entry, looked up): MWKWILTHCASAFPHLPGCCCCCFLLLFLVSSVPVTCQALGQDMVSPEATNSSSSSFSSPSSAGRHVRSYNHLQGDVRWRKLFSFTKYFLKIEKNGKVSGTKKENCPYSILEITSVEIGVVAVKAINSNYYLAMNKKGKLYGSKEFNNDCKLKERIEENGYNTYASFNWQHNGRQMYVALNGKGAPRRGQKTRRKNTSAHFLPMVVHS
Chain of Dickkopf-related protein 1 (Homo sapiens) (O94907 whole entry, looked up): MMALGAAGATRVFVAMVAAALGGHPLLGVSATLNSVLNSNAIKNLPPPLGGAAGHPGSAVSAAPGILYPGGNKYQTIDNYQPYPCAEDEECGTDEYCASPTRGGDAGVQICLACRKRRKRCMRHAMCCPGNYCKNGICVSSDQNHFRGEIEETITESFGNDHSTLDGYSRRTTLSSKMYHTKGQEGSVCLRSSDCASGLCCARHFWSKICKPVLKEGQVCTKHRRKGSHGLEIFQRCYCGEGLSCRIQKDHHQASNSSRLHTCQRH
Chain of Alpha-bungarotoxin (Bungarus multicinctus) (P60615 whole entry, looked up): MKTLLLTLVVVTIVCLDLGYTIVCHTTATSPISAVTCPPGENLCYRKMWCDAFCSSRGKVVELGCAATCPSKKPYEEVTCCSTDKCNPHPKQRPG
Chain of Torsin-1A-interacting protein 1 (Homo sapiens) (Q5JTV8 whole entry, looked up): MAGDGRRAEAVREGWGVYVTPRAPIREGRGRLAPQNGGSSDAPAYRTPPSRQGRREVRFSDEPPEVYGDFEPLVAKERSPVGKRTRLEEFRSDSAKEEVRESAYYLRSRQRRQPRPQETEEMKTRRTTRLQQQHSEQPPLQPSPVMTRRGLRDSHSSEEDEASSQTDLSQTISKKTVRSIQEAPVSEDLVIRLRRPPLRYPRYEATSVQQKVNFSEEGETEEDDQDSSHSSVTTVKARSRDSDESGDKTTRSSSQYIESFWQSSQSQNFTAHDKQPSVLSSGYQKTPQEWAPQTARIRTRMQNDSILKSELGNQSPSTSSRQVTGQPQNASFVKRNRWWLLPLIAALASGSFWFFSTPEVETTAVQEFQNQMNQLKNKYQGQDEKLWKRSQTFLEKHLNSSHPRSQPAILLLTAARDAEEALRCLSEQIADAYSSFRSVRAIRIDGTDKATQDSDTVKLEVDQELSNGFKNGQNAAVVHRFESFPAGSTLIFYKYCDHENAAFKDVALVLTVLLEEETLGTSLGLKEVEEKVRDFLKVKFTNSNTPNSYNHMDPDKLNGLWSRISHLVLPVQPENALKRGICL

With `C=CCN(C(=O)C(c1cccs1)N(C(=O)/C=C\C(=O)O)c1ccc(CCO)cc1)c1ccc(OC)cc1` (stereo not given), the composite z-score in assay [1] is -0.087 and -1.23; in assay [2], -0.26 and 0.0389; in [3], 0.822 and 1.13; in [5] it was -1.94 and -2.06; in assay [6] it was -1.57 and -1.13; in assay [7] it was -1.46 and -2.92. Further, the composite z-score is -1.38 and -2.79 in assay [8]; -2.88 and -3.33 in assay [9]; -1.56 and -1.86 in assay [10]; -1.01 and -1.64 in assay [11]; -3 and -5.82 in assay [13]; -0.453 and -1.54 in assay [14]. Also, the composite z-score in assay [15] is 0.742 and -0.222; in [16] it was -0.203 and -0.27; in assay [17], -0.0709 and -0.138; in assay [18], -0.541 and -0.126; in assay [19] it was -1.16 and -1.72; in [20] it was -0.664 and -2.33. In addition, the z-score in assay [4] was 0.0213 (inactive) and 0.54 (inactive); in [12], -0.465 and -0.171.
Take `C=CCN(Cc1ccccc1)C(=O)C1N(c2ccc(CCO)cc2)C(=O)C2C(C(=O)O)C3C=CC21O3` (stereo not given): the composite z-score in assay [1] was 0.808 and 1.9; in assay [2], 0.433 and -0.26; in [3] it was 1.08 and 1.01; in [5], -1.98 and -2.13; in [6], -1.13 and -1; in assay [7], -1.69 and -2.44. Moreover, the composite z-score is -3.03 and -1.19 in assay [8]; -2.7 and -3.74 in [9]; -3.78 and -3.04 in [10]; -0.864 and -3.61 in assay [11]; -2.68 and -3.26 in assay [13]; -0.279 and -1.04 in assay [14]. The composite z-score in [15] was 0.428 and -0.184; in assay [16] it was -0.195 and -0.0792; in [17], 0.149 and -0.0035; in assay [18], -0.152 and 0.784; in assay [19], -0.958 and -1.58; in [20], -1.48 and 0.899. Besides, the z-score was -0.426 (inactive) and -0.139 (inactive) in assay [4]; 0.677 and 0.514 in assay [12].
In the case of `C=CCN(CCCC)C(=O)C1N(C(C)(C)CO)C(=O)C2C(C(=O)O)C3C=CC21O3` (stereo not given), the composite z-score in assay [1] is 0.645 and 0.0697; in assay [2], -0.188 and -0.123; in assay [3] it was 0.717 and 0.644; in assay [5] it was -1.84 and -0.834; in [6] it was -2.07 and -1.67; in assay [7] it was -1.97 and -1.42. In addition, the composite z-score in [8] is -2 and -2.8; in [9] it was -2.4 and -1.9; in [10] it was -3.85 and -3; in assay [11], -1.32 and -1.36; in assay [13], -3.24 and -2.31; in assay [14], -0.742 and -0.335. Moreover, the composite z-score in [15] was 1.1 and 0.491; in assay [16], -0.297 and -0.169; in assay [17], -0.0626 and -0.23; in [18], -0.0094 and 0.125; in [19], -1.24 and -2.03; in assay [20], -1.41 and -0.821. Besides, the z-score in assay [4] is 0.395 (inactive) and 0.383 (inactive); in [12], -0.299 and 0.145.
Take `CON(C)C(=O)c1nnc2c3ccccc3n(S(=O)(=O)c3ccc(C)cc3)c2n1`: the composite z-score was 0.478 and 0.658 in assay [1]; -0.0748 and 0.249 in [2]; -0.487 and -0.75 in [3]; 0.638 and 0.746 in assay [5]; 0.67 and 1.25 in assay [6]; 0.484 and 0.58 in [7]. In addition, the composite z-score in assay [8] was 0.476 and 1.02; in assay [9] it was 0.614 and 0.551; in assay [10], 0.454 and 0.688; in assay [11], 0.652 and 1.1; in [13], 0.755 and 0.321; in assay [14] it was 0.761 and -0.142. The composite z-score was -0.318 and -1.11 in [15]; -0.0748 and -0.006 in assay [16]; -0.223 and 0.0022 in assay [17]; -0.373 and 0.0369 in assay [18]; 0.637 and 0.223 in assay [19]; 0.787 and 0.219 in assay [20]. The z-score in assay [4] was 0.317 (inactive) and 0.807 (inactive); in assay [12], 1.78 and 1.38.
